According to PubChem BioAssay (Tox21):
Where “and” joins values, the source holds several entries; their conditions need not be identical. Equal entries are not always repeated. A number with no mark means an inactive call. Records with an inconclusive call do not appear. Where a call stands in place of a potency, no number is given. Calls of active or inactive are those of the source. Unless noted, calls follow the shape of the dose curve; as a rule, active = well fitted curve in the direction sought with a large enough effect in the repeat runs; inconclusive = weak or mixed curves; inactive = no such curve, though single readings can be large; an effect the other way counts as inactive or inconclusive.

What was measured:
[1] = qHTS assay to identify small molecule antagonists of the androgen receptor (AR) signaling pathway using the MDA cell line in the presence of 0.5 nM R1881 - cell viability counter screen (AID 1259242); also: nearly all actives have a fitted effect of over 45% in size; also: potency is read from the fitted curve at half-maximal effect
Procedure, shortened: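 Live-cell protease activity was measured by CellTiter-Fluor fluorescence after 30 min. Before that, MDA-kb2 MMTV-luciferase cells had 16 hr at 37C without CO2, exposed to test compounds and 0.5 nM R1881 final.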

[2] = biological target: Androgen receptor (Homo sapiens) (UniProt P10275); experiment: qHTS assay to identify small molecule antagonists of the androgen receptor (AR) signaling pathway using the MDA cell line in the presence of 0.5 nM R1881 (AID 1259243); also: nearly all actives have a fitted effect of over 50% in size; also: potency is read from the fitted curve at half-maximal effect
Procedure, shortened: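 Luminescent reporter readout (ONE-Glo, 30 min, room temperature) after 16 hr co-treatment of MDA-kb2 cells with test compounds and 0.5 nM R1881 final, at 37C without CO2. The MMTV-driven luciferase responds to both AR and GR.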

[3] = qHTS assay to identify small molecule phospholipidosis (PLD) inducers (AID 1259344; active = well fitted curve in the direction sought with a large enough effect; an effect the other way counts as inactive or inconclusive)
Procedure, shortened: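 Accumulated phospholipid, stained red by LipidTOX during 24 h compound treatment of HepG2 cells at 37 C, is quantified from images as pit number and intensity, normalised per cell using Hoechst-stained nuclei.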

[4] = qHTS assay to identify small molecule HDAC inhibitors (AID 1259364); also: top concentration of the series differs between compounds; nearly all actives have a fitted effect of over 45% in size
Procedure, shortened: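 Luminescence read after 30 min room-temperature HDAC-Glo incubation measures cellular class I/II HDAC activity. Compounds were applied for 2 hr at 37 C to HCT-116 wild-type cells seeded the day before.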

[5] = qHTS assay to identify small molecule HDAC inhibitors - cell viability counter screen (AID 1259365); also: series mostly up to about 92 µM; nearly all actives have a fitted effect of over 50% in size
Procedure, shortened: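 HCT-116 wild-type, overnight attachment; 2hr drug exposure, 37C; CellTiter-Glo luminescent ATP readout after 30min RT.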

[6] = qHTS assay to identify small molecule agonists of the sonic hedgehog signaling (Shh) pathway - cell viability counter screen (AID 1259366); also: nearly all actives have a fitted effect of over 50% in size; also: potency is read from the fitted curve at half-maximal effect
Procedure, shortened: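 Compounds in DMSO were pin-transferred onto 3T3 Gli1-Luc cells that had settled 4hr; plates then stood 24hr at 37C and 5% CO2. One hour before the end, CellTiter-Fluor was added and fluorescence recorded.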

[7] = qHTS assay to identify small molecule antagonists of the sonic hedgehog signaling (Shh) pathway - cell viability counter screen (AID 1259367); also: nearly all actives have a fitted effect of over 55% in size; also: potency is read from the fitted curve at half-maximal effect
Procedure, shortened: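 CellTiter-Fluor signal in conditioned medium-stimulated 3T3 Gli1-Luc cells, 23 hr compound exposure, 37C.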

[8] = qHTS assay to identify small molecule agonists of the sonic hedgehog signaling (Shh) pathway (AID 1259368; calls by dose curve;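 also: NIH/3T3-derived 3T3Gli1-Luc cells carrying a stable Gli1-driven firefly luciferase reporter; series mostly up to about 92 µM; nearly all actives have a fitted effect of over 15% in size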)
Procedure, shortened: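 Luminescence was read after 30 min at room temperature with luciferase reagent. Before that, 3T3Gli1-Luc cells (NIH/3T3 clone, stable Gli1-Luc reporter; 2,000/well) were exposed to compounds for 24 hr at 37C, 5% CO2, compounds being added 4 hr post-plating.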

[9] = biological target: Estrogen receptor (Homo sapiens) (UniProt P03372); experiment: qHTS assay to identify small molecule antagonists of the estrogen receptor alpha (ER-alpha) signaling pathway using the BG1 cell line in the presence of 0.1 nM 17-beta-estradiol (AID 1259244); also: nearly all actives have a fitted effect of over 50% in size; also: potency is read from the fitted curve at half-maximal effect
Procedure, shortened: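 Luciferase luminescence (ONE-Glo, 30 min at room temperature) was read after 22 hr at 37C exposure to compounds plus 17beta-estradiol at 0.1 nM final. Cells were VM7Luc4E2 with endogenous ER-alpha and an ERE-driven luciferase, pre-cultured 5 days in hormone-depleted medium.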

[10] = qHTS assay to identify small molecule antagonists of the estrogen receptor alpha (ER-alpha) signaling pathway using the BG1 cell line in the presence of 0.1 nM 17-beta-estradiol - cell viability counter screen (AID 1259241); also: nearly all actives have a fitted effect of over 40% in size; also: potency is read from the fitted curve at half-maximal effect
Procedure, shortened: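 Following 5 days in phenol red-free medium with charcoal-stripped serum, VM7Luc4E2 cells received test compounds alongside 0.1 nM 17beta-estradiol (final) at 37C for 22 hr. Live cells were then quantified via protease-substrate fluorescence.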

Chain of Estrogen receptor (Homo sapiens) (P03372 whole entry, looked up): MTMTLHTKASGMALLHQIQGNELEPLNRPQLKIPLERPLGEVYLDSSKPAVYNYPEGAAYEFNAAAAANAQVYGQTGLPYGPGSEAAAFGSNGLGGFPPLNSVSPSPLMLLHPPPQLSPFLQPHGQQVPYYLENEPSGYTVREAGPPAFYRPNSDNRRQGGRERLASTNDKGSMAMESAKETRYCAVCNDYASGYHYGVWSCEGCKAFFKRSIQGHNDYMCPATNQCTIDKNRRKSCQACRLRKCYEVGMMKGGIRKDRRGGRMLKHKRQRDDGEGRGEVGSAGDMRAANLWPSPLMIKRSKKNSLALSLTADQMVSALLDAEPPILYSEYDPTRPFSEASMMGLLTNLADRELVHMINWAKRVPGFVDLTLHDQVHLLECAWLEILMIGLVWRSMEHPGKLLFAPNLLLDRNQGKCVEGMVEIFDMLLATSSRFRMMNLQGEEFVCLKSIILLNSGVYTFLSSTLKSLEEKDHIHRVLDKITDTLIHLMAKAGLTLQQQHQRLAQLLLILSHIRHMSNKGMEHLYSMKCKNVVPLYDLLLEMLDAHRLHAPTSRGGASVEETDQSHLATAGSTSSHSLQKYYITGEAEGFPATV
Chain of Androgen receptor (Homo sapiens) (P10275 whole entry, looked up): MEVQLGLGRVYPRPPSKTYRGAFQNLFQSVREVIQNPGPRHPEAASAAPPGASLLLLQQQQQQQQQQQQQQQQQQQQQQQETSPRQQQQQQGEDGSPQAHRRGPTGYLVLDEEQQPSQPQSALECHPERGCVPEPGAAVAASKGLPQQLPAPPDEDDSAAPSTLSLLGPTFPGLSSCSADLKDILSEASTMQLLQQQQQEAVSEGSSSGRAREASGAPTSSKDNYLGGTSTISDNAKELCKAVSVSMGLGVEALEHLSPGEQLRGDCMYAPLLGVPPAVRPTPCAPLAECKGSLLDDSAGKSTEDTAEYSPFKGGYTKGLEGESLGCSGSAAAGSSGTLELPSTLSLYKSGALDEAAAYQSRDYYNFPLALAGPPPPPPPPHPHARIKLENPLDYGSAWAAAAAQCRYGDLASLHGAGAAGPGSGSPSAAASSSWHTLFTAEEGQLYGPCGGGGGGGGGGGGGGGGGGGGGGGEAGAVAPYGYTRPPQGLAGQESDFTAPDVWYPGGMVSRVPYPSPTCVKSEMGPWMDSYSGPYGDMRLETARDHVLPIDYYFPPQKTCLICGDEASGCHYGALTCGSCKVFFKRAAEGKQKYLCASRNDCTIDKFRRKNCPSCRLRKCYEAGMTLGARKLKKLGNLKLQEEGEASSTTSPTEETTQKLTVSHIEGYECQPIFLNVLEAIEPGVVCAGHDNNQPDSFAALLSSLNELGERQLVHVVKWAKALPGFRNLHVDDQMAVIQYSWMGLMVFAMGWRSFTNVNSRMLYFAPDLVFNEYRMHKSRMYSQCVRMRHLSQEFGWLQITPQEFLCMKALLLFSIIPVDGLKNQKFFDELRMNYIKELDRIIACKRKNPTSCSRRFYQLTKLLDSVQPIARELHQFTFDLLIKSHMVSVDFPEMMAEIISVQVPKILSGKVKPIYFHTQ

Compound	Potency [1]	Potency [2]	outcome [3]	Potency [4]	Potency [5]	Potency [6]	Potency [7]	Potency [8]	Potency [9]	Potency [10]	PLD induction [3]
Fc1ccc(C(OCCN2CCN(CCCc3ccccc3)CC2)c2ccc(F)cc2)cc1	23.7 µM (active)	8.41 µM (active)	inactive	inactive	inactive	18.8 µM (active)	21.1 µM (active)	inactive			
CN1CCc2cc(Cl)c(O)cc2[C@H]2c3ccccc3CC[C@@H]21	inactive		inactive	inactive	inactive	4.73 µM (active)	11.9 µM (active)	inactive	inactive		
CCN(CC)C(=O)N[C@@H]1C=C2c3cccc4[nH]cc(c34)C[C@@H]2N(C)C1	inactive		inactive	inactive	inactive			inactive	inactive		
COc1nc(C)nc(NC(=O)NS(=O)(=O)c2ccccc2Cl)n1	inactive			inactive	inactive	inactive	inactive	inactive	inactive		
COP(=O)(OC)O/C(=C\Cl)c1cc(Cl)c(Cl)cc1Cl	inactive	68.6 µM (active)		inactive	inactive	inactive	inactive	inactive			
O=S1(=O)OCC2C(CO1)C1(Cl)C(Cl)=C(Cl)C2(Cl)C1(Cl)Cl (stereo not drawn)				inactive			inactive	inactive	54.5 µM (active)	inactive	
O=C(N[C@H]1N=C(c2ccccc2F)c2cccc3c2N(CC3)C1=O)c1cc2ccccc2[nH]1			inactive	inactive	inactive	inactive	inactive	inactive		inactive	
CCCCC/C=C\C/C=C\C/C=C\C/C=C\CCCC(=O)NCC(=O)O	inactive			inactive	inactive	inactive	inactive	inactive	inactive		0.136% [at 3.15 µM]
CCOP(=O)(OCC)Oc1cc(C)nc(C(C)C)n1				inactive	inactive	inactive	inactive	inactive		inactive	
O.O.O.O=C([O-])[C@H]([O-])[C@@H]([O-])C(=O)[O-].O=C([O-])[C@H]([O-])[C@@H]([O-])C(=O)[O-].[K+].[K+].[Sb+3].[Sb+3]				inactive	inactive	inactive	inactive	inactive		48.8 µM (active)	
O=C(NC(=O)c1ccccc1Cl)Nc1ccc(OC(F)(F)F)cc1	inactive	inactive			inactive	inactive	inactive	inactive			
O=[N+]([O-])c1ccc(Cl)c(Cl)c1Cl	inactive			inactive	inactive	inactive	inactive	inactive	inactive		
C[N+]1(C)[C@@H]2CC[C@H]1CC(OC(=O)C(CO)c1ccccc1)C2 (stereo partly drawn)			inactive	inactive	inactive	inactive	inactive	inactive		inactive	
C#CC1(O)CCCCC1				inactive	inactive		inactive	inactive		inactive	
[O]=[Cr][O][Cr]=[O]				inactive	inactive	inactive	inactive	inactive		inactive	
CCCCCCCCCCCCCCn1cc[n+](C)c1				inactive		17.3 µM (active) and 24.1 µM (active)	19.4 µM (active) and 27 µM (active)	inactive		inactive	
O.O.O.O.O.O.O=S(=O)([O-])[O-].[Ni+2]				inactive		inactive	inactive	inactive		inactive	
[Cl-].[Cl-].[Sn+2]				inactive	inactive	inactive	inactive	inactive		inactive	
O=C(Nc1ccc(F)cc1F)c1cccnc1Oc1cccc(C(F)(F)F)c1				inactive	inactive	inactive	inactive	inactive		inactive	
CC1CN1 (stereo not drawn)	inactive			inactive	inactive		inactive	inactive	inactive		
CC(Cc1ccc2c(c1)OCO2)NO (stereo not drawn)	inactive		inactive	inactive	inactive	inactive	inactive	inactive			
N#CSCc1ccccc1	inactive			inactive	inactive	inactive		inactive	inactive		
Clc1cc(Cl)c(-c2cc(Cl)c(Cl)cc2Cl)cc1Cl	inactive			inactive	inactive	inactive	inactive	inactive			
COC(=O)N(OC)c1ccccc1COc1ccn(-c2ccc(Cl)cc2)n1	2.17 µM (active)			inactive		inactive	inactive	inactive			
COc1ccc(Cc2nccc3cc(OC)c(OC)cc23)cc1OC		6.68 µM (active)	inactive	inactive			inactive	inactive			
O=Cc1ccccc1	inactive		inactive	inactive		inactive	inactive	inactive			
COP(=O)(OC)Oc1ccc([N+](=O)[O-])cc1				inactive	inactive	inactive	inactive	inactive	inactive		
O=C(NC(=O)c1c(F)cccc1F)Nc1ccc(Oc2ccc(C(F)(F)F)cc2Cl)cc1F				inactive	inactive	inactive	inactive	inactive			
